From PubChem
Hits are enriched below; roughly 7.3% of the tested compounds scored in any of these assays.
NPC1 prom act: activates the NPC1 promoter; Potency, µM (highest dose often 9.22 µM), without a hit: at the top dose activation, actives largely listed as activators; actives 2.4% (n = 320,000); Huh7 NPC1 promoter luciferase reporter, 24 h; AID 485313; note: % of control where 0% means no effect; nearly all actives have a fitted effect of over 60% in size
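Luminescence from an NPC1 promoter-driven luciferase reporter in stably transfected Huh7 cells was measured after 24 h compound treatment at 37 °C, followed by 10 min ambient incubation with luciferase detection reagent.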
uPA surface inh: inhibitors of cell surface uPA generation; cell surface uPA generation assay, qHTS; Potency, µM (doses to about 38.3 µM), for the others: top-dose activity change, negative = inhibition, usual class: inhibitors; actives 0.31% (n = 330,000); AID 540303; active = well fitted inhibition curve with a large enough effect; inconclusive = small, poorly fitted or top-dose-only effect; inactive = no such curve, though single readings can be large or run the other way; tested in mouse RAW 264.7 cells; note: % is set by controls: 0 for no effect and ±100 for the full control effect; nearly all actives have a fitted effect of over 55% in size
SMN2 splice up: enhancers of SMN2 splice variant expression; actives 2.8% (n = 210,000); HEK293 SMN2-luciferase splicing reporter, luminescence, 30-36 h; AID 1458; Potency, µM (titrated, usually from 46.1 µM), for inactives: at the top dose activity change, positive = activation, usual class: activators; note: % of control where 0% means no effect; nearly all actives have a fitted effect of over 55% in size
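HEK293 cells carry an SMN2 […]–luciferase reporter in which exon 7 inclusion puts luciferase in frame. Cells were plated 10-12 h before compound addition, then incubated 30-36 h at 37C. ONE-Glo luminescence was read; sodium butyrate at 4.5 mM final served as control.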
ELG1 genotoxic: genotoxicity induction in ELG1-luciferase HEK293T cells. HEK293T ELG1-luciferase reporter, luminescence, 16 h. Potency, µM (doses to about 46 µM), for inactives: at the highest dose activity change, positive = activation, most hits filed as activators. actives 1.3% (n = 330,000); note: % of control where 0% means no effect; nearly all actives have a fitted effect of over 60% in size
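Step 1: seed 2,000 HEK293T ELG1-luciferase cells per well. Step 2: add compound or DMSO, incubate 16 hr at 37 °C. Step 3: ONE-Glo, 30 min at room temperature, read luminescence.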
Rab9 prom act: activates the Rab9 promoter; Huh7 Rab9 promoter-luciferase reporter, luminescence, 24 h; Potency, µM (titrated, usually from 9.22 µM), without a hit: top-dose activation, negative = inhibition, usual class: activators; actives 2.8% (n = 320,000); note: % of control where 0% means no effect; nearly all actives have a fitted effect of over 60% in size
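Using Huh7 cells stably transfected with Rab9 promoter–luciferase, compounds were incubated 24 h at 37 °C, 5% CO2; luciferase luminescence was read 10 min after reagent addition.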
FLuc modulator: counter-screen for miR-21 project: firefly luciferase inhibitors or activators; purified FLuc, Km substrates, luminescence inhibition; Potency, µM (top dose mostly 57.5 µM), for the others: at the top dose activity change, negative = inhibition, hits mostly inhibitors; actives 6.9% (n = 360,000); AID 588342;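 note: plate controls were vehicle for no effect and reference inhibitor for full effect; nearly all actives have a fitted effect of over 55% in size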
Target sequence (P08659 whole entry, looked up): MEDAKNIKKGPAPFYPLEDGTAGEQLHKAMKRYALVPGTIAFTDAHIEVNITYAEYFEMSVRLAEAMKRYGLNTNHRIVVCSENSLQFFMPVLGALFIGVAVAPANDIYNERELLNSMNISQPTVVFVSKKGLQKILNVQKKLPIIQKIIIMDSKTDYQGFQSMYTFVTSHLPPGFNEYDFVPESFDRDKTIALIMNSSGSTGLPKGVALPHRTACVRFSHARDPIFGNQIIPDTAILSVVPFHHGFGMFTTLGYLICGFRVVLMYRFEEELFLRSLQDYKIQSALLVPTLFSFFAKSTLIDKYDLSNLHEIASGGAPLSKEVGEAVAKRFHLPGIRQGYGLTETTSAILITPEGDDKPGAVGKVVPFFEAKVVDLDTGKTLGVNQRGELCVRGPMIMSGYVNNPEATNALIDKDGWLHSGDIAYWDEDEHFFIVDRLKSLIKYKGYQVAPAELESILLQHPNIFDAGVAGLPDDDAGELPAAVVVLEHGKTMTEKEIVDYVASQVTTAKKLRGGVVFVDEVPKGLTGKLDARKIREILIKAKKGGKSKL
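Purified P. pyralis luciferase (10nM final) with 10uM D-luciferin and 10uM ATP (Km levels) in 50mM Tris acetate pH 7.5, 10mM Mg acetate, 0.01% Tween-20, 0.05% BSA; qHTS 6-point titration, ~60 µM downward; luminescence read.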
Numbers without * were called inactive; ? = inconclusive; / = no result given; [ ] = dose if it differs, or a comment. Unless noted, calls come from the whole dose curve; as a rule, active = well fitted curve in the direction sought with a large enough effect; inconclusive = small, poorly fitted or top-dose-only effect, or another doubt; inactive = no such curve, though single readings can be large; an effect the other way counts as inactive or inconclusive. Potency is the fitted concentration of half-maximal effect.

SMILES	NPC1 prom act	uPA surface inh	SMN2 splice up	ELG1 genotoxic	Rab9 prom act	FLuc modulator
Cc1cccc(/C=C2\CCC(=C3SCCCS3)C2=O)c1	0.32µM*	-10%	?	?	0.089µM*	0.085µM*
N#Cc1c(NC(=O)CSc2ncn[nH]2)sc2c1CCCC2	-11%	-7%	-62%	1%	-7%	8.5µM*
O=C(Nc1ccccc1F)c1nc(SCc2ccccc2F)ncc1Cl	/	/	2%	/	/	4%
O=C(COC(=O)/C=C/c1ccccc1[N+](=O)[O-])Nc1ccc(OC(F)F)cc1	3%	3%	-6%	2%	2%	4%
Cc1cc(C)c2oc(-c3cccc(NC(=O)c4ccc(F)cc4)c3)nc2c1	0%	11%	-26%	2%	13%	-14%
O=C1OC(C(=O)Nc2ccccc2)Cc2ccccc21 (centres undefined)	16%	-6%	16%	11%	?	17µM*
CCCc1cc(C(=O)NNC(=S)Nc2cccc(C)c2)cs1	?	-4%	5.6µM*	9%	2.5µM*	11µM*
CCOc1ccc(OCC)c(NC(=O)C(NS(=O)(=O)c2cccs2)c2ccccc2)c1 (centres undefined)	/	/	-13%	/	/	0%
CCn1c(CNc2ccc(C(=O)O)cc2)nc2ccccc21	/	8%	-2%	/	/	-4%
COc1ccc(NC(=O)O/N=C/c2ccc(Br)cc2)cc1	10%	-4%	/	3%	0%	27µM*
c1ccc(-c2n[nH]c(-c3ccccn3)n2)cc1	2µM*	-5%	11µM*	?	3.5µM*	12µM*
COC(=O)C1=C(C)N(CC2CC2)C(=O)N[C@H]1CCc1ccccc1	/	/	-1%	/	/	/
CN(Cc1nccn1C)C(=O)c1ccc2nc(Cc3ccccc3F)oc2c1	15%	-3%	/	?	?	13µM*
O=C(CCCn1c(=O)c2ccccc2n(CC(=O)Nc2cccc(C(F)(F)F)c2)c1=O)NCc1ccc2c(c1)OCO2	/	/	4%	/	/	-10%
Cc1noc(NS(=O)(=O)c2ccc(NC(=O)/C=C/c3ccc(Br)cc3)cc2)c1C	-7%	1%	/	6%	3%	?
CN(CCCNC(=O)COc1cc(=O)n(C)c2ccccc12)Cc1ccccc1	0%	-4%	6%	9%	-6%	3%
Cc1ccc(C(=O)/C=C/Nc2ccccc2C(N)=O)o1	/	?	11µM*	/	/	5.4µM*
COc1cc(-c2nc3n(n2)C(c2ccc(F)cc2)C(C(N)=O)=C(C)N3)cc(OC)c1OC (centres undefined)	/	/	18%	/	/	5%
COc1ccc(/C=C/C(=O)N2CCOCC2)cc1OC	-3%	8%	/	0%	7%	-2%
O=[N+]([O-])c1ccccc1NC(=S)N/N=C/c1ccc(O)c(O)c1	?	-10%	/	3.7µM*	?	19µM*
Cc1ccc(C)c(NC(=O)Nc2cc3c(cc2N2CCCCC2)n(C)c(=O)n3C)c1	/	/	11%	/	/	-1%
COc1cccc(C=Nc2ccc(C)c(F)c2)c1O	2%	1%	3%	-4%	2%	?
Cc1ccc(N=Cc2cc(Cc3ccccc3Cl)cc([N+](=O)[O-])c2O)c(O)c1	6%	8.9µM*	-3%	4%	30%	?
Cc1ccc(N=Nc2cc(C)ccc2O)c(C)c1	?	6%	/	?	?	4.8µM*
COC(=O)c1ccc(N=NNc2ccccc2)cc1	1.4µM*	2%	8.9µM*	?	1.3µM*	3.8µM*
SMILES	NPC1 prom act	uPA surface inh	SMN2 splice up	ELG1 genotoxic	Rab9 prom act	FLuc modulator
CC(C)CS(=O)(=O)C1=NSC2=NC(=O)/C(=C\c3ccc(OC(=O)c4ccco4)cc3)C(=N)N21	9%	3%	/	1%	2%	?
O=C(Nc1ccccc1F)c1ccc(CSc2ccccc2)o1	15%	-5%	19%	?	17%	17µM*
CCCCN(C)C(=O)Cn1c(=O)oc2cc(S(=O)(=O)N3CC(C)CC(C)C3)ccc21 (centres undefined)	1%	-6%	/	-7%	-10%	0%
COc1cc(/C=N/N=C2/C(=O)Nc3ccccc32)cc(OC)c1O	-1%	-7%	20%	2%	-1%	17µM*
Cc1nnc(Sc2nc3ccccc3o2)c2ccccc12	-5%	-15%	/	15%	0%	19µM*
Cc1ccc(CCNC(=O)c2ccc3c(=O)n(-c4ccc(C)cc4)c(=O)[nH]c3c2)cc1	/	/	11%	/	/	0%
Cc1ccc(NC(=O)c2ccccc2)s1	0.71µM*	-9%	2µM*	?	0.63µM*	2.7µM*
Clc1ccc(N=C2SCC3CCCCN23)cc1 (centres undefined)	4µM*	2%	/	26%	2.5µM*	9.5µM*
O=C(Nc1cccc(-c2nc3cccnc3s2)c1)c1ccco1	16%	-7%	-1%	1%	8%	11µM*
N#CC1=C(N)N(c2ncn[nH]2)C2=C(C(=O)CCC2)C1c1ccc(F)cc1 (centres undefined)	-3%	-11%	-11%	-4%	1%	3%
O=C(CSc1n[nH]c(-c2ccccc2Cl)n1)NCc1ccc(F)cc1	/	/	/	/	/	-17%
Cc1ccc(NC(=O)CCCC2CCCCC2)c(O)c1	?	-1%	/	?	?	8.5µM*
Cc1c(C)c(C)c(CO/N=C/c2cccs2)c(C)c1C	1%	3%	/	-6%	-6%	1%
Cc1cc(S(=O)(=O)N2CCCCCC2)c(Cl)cc1Cl	1%	1%	-11%	-5%	-14%	-1%
CCN(C(=O)Cn1c(C(=O)OC)cc2sccc21)c1cccc(C)c1	/	/	-7%	/	/	-2%
O=C(Cc1ccc(Cl)cc1)Nc1ccc(-c2cc3ccccc3oc2=O)c(Cl)c1	-26%	-10%	-20%	-2%	-19%	-19%
COc1cccc(/C=N\NC(=O)c2ccc(C)nc2)c1	23%	0%	/	11%	13%	19µM*
CCCn1c(/C=C/c2ccccc2)nc2ccccc21	1.8µM*	?	11µM*	?	1.8µM*	3µM*
O=C(N/N=C\c1ccc(F)cc1)c1ccc(F)cc1	?	-5%	?	?	?	19µM*
CCOc1ccc(NC(=O)C(C)Oc2ccccc2C(=O)Nc2ccc(C)c(Cl)c2)cc1 (centres undefined)	0%	/	15%	-8%	7%	12µM*
COc1ccc(-n2nc(C(=O)N3CCCCC3)c3c4ccccc4n(C)c3c2=O)cc1Cl	/	/	6%	/	/	0%
O=C1C2C3C=CC(C2C(=O)N1CN1CCOCC1)C1C2C(=O)N(CN4CCOCC4)C(=O)C2C31 (centres undefined)	/	/	3%[9.22 µM]	/	/	/
Cc1csc(NC(=O)C2CCCC2)n1	18%	-1%	28%	?	23%	-25%
